Assay results from PubChem BioAssay (NCI).
Where “and” joins values, the source holds several entries; their conditions need not be identical. Equal entries are not always repeated. About 79,000 compounds went through this panel and 15% of them were active in at least one assay; those are over-represented in the sample as a whole. Cut-off read from the data, not from the text of the source: active = growth inhibition above about 70%; inactive = the rest.

Experiments:
[1] = NCI Yeast Anticancer Drug Screen. Data for the rad50 strain (AID 155);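 note: 0% = growth of vehicle-only cultures of the same strain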; conditions: S. cerevisiae rad50 strain growth inhibition, hits give high values; at 50.0 µM unless noted
In short: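 Genetically altered yeast (DNA repair pathway); compound treatment; growth inhibition vs vehicle ctrl.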

[2] = NCI Yeast Anticancer Drug Screen. Data for the mec2-1 strain (AID 157); conditions: S. cerevisiae mec2-1 strain, hits give high values; at 50.0 µM unless noted
In short: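 Growth inhibition is read against vehicle-treated controls after compound exposure of the mec2-1 yeast strain, which is defective in DNA damage repair or cell cycle control.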

[3] = NCI Yeast Anticancer Drug Screen. Data for the sgs1 mgt1 strain (AID 161);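 note: 0% = growth of cultures given vehicle only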; conditions: S. cerevisiae sgs1 mgt1 strain, hits give high values; at 50.0 µM unless noted
In short: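 Compounds are added to genetically altered yeast, and growth is compared with cultures given vehicle alone to give percent inhibition.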

[4] = NCI Yeast Anticancer Drug Screen. Data for the cln2 rad14 strain (AID 165);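 note: 0% = growth equal to vehicle treated cultures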; conditions: S. cerevisiae cln2 rad14 strain, hits give high values; at 50.0 µM unless noted
In short: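 Growth inhibition, relative to vehicle-treated controls, is the read-out. The test organism is a yeast strain with defined genetic alterations, cln2 rad14.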

[5] = NCI Yeast Anticancer Drug Screen. Data for the bub3 strain (AID 167); conditions: S. cerevisiae bub3 mutant strain, hits give high values; at 50.0 µM unless noted
In short: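 Yeast carrying a defined mutation is treated with each compound, and growth is compared with that of vehicle-exposed cells to give inhibition.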

[6] = NCI Yeast Anticancer Drug Screen. Data for the mlh1 rad18 strain (AID 175); conditions: S. cerevisiae mlh1 rad18 strain growth inhibition, hits give high values; at 50.0 µM unless noted
In short: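 Cells of a genetically altered yeast strain, deficient in DNA damage repair, were treated with compound. Their growth was then compared with that of vehicle-treated cultures to give inhibition.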

Measured: growth inhibition

O=C1CSC2=NCCN12
inactive: [1] 14.8% and 22.8% | [2] -3.6% and -15.3% | [3] -5.25% and 6.8% | [4] 1.5% and 3.2% | [5] 1.55% and -11.9% | [6] 21.3% and 18.8%

Cc1ncc(CO)c(CO)c1OCC(O)CN1CCN(c2ccc(F)cc2)CC1 (stereo not drawn)
inactive: [1] -15.8% | [2] -2.65% | [3] -8.25% | [4] -41.2% | [5] -6.9% | [6] -0.45%

COc1cc(O)c(C(C)=O)c(O)c1
inactive: [1] 9.55% | [2] 16.2% | [3] 9.5% | [4] 16.8% | [5] 29.2% | [6] 18.5%

CCCCCCN(CCCCCC)CC(O)c1cc(-c2ccc(Cl)cc2)nc2c(Cl)cccc12 (stereo not drawn)
inactive: [1] -21.2% | [2] -8.05% | [3] 18.4% | [4] -0.35% | [5] -9.5% | [6] 19.9%

O=C(/C=C\c1ccc(Cl)c(Cl)c1)/C=C/c1ccc(Cl)c(Cl)c1
inactive: [1] 25.5% | [2] 4.75% | [3] 26.4% | [4] 9.55% | [5] 39% | [6] 16.6%

Cc1ccc(S(=O)(=O)OC2C(OCc3ccccc3)OC(CO)C2O)cc1 (stereo not drawn)
inactive: [1] -6% | [2] 6.65% | [3] -9.2% | [4] 15.3% | [5] -0.6% | [6] -9.15%

Cc1ccc(OCC(=O)O)c(Cl)c1
inactive: [1] -1.9% | [2] -1.9% | [3] 0.65% | [4] -22.4% | [5] 17.4% | [6] 2.3%

Cc1ccc([N+](=O)[O-])cc1N1C(=O)c2ccccc2C1=O
inactive: [1] 14.5% | [2] -13.6% | [3] 12.6% | [4] 8.2% | [5] 13.6% | [6] 13.2%

N#CSc1ccc(NN)cc1
inactive: [1] 11.2% | [2] -2.05% | [3] 30.4% | [4] -4.65% | [5] 33.7% | [6] 1.55%

O=C1CN(c2ccccc2)C(=O)CN1NCNN1CC(=O)N(c2ccccc2)CC1=O
inactive: [1] -27.4% | [2] 2.1% | [3] -1.5% | [4] 4.35% | [5] -10% | [6] -5%

CC1=CCC(CC2CO2)C1(C)C (stereo not drawn)
inactive: [1] -27.6% | [2] -48.4% | [3] -17.2% | [4] -9.95% | [5] -35.2% | [6] -31.1%

O=C1CN(CCc2ccccc2)CC(=O)N2C(c3ccccc3)CCCN12 (stereo not drawn)
inactive: [1] 62.7% | [2] 38.5% | [3] 65.2% | [4] 42.2% | [5] 52% | [6] 43.4%

Clc1cc2cc3cccc[n+]3cc2cc1Cl
inactive: [1] 54% | [2] 16.1% | [3] 26.2% | [4] -22.9% | [5] 14.6% | [6] 3.7%

C/C(=C\CNc1ncnc2c1ncn2CCC#N)CO
inactive: [1] -17% | [2] 13.2% | [3] -33.2% | [4] 1.5% | [5] 14.8% | [6] -15.9%

CN(C)C1=NS(=O)(=O)c2ccccc21
inactive: [1] -0.75% | [2] 1% | [3] -7.25% | [4] -40.3% | [5] 6.35% | [6] 2.9%

CCOc1ccc(N=Nc2c(O)n(-c3ccc(Cl)cc3)c(=S)n(-c3ccccc3)c2=O)cc1
inactive: [1] -15.2% | [2] 2.5% | [3] 7.85% | [4] -0.15% | [5] 32.5% | [6] 26.4%

COc1ccccc1OC(=O)Nc1ccc(S(=O)(=O)NC2CCCCC2)cc1
inactive: [1] 12.1% | [2] -10.8% | [3] 0% | [4] 2.25% | [5] -5.95% | [6] -2.2%

CCCCCCCC/C=C\CCCCCCCC(=O)NN
inactive: [1] -7.85% | [2] 0.15% | [3] -4.25% | [4] -76% | [5] -2.7% | [6] -12.8%
